# Entries with a potency or affinity are not part of this list. Results filed as inconclusive are left out. Unmarked numbers belong to inactive results.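 How the source made its calls: active means a valid curve of falling signal whose half-effect concentration is at most ten times the top tested dose; inconclusive means flat curve at 30 to 70% inhibition, or poor fit; inactive means signal rise, flat within 30%, or potency beyond limit.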
# Target: Scavenger receptor class B member 1 (Mus musculus) (UniProt Q61009)
# Assay: mouse SR-BI DiI-HDL uptake blockers – ldlA[mSR-BI] cells, fluorescence, cherry pick, dose response (AID 493194);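 further: CHO cells lacking LDL receptor and overexpressing mouse SR-BI; cellular uptake of fluorescently labeled HDL measured as cell fluorescence; 0% = median of neutral control wells and -100% = median of positive control wells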
# Conditions: CHO ldlA[mSR-BI] DiI-HDL uptake fluorescence, 3 h; series mostly up to 35 µM; activity change, negative = inhibition: at the top concentration
# Sequence of Scavenger receptor class B member 1 (Mus musculus) (Q61009 whole entry, looked up): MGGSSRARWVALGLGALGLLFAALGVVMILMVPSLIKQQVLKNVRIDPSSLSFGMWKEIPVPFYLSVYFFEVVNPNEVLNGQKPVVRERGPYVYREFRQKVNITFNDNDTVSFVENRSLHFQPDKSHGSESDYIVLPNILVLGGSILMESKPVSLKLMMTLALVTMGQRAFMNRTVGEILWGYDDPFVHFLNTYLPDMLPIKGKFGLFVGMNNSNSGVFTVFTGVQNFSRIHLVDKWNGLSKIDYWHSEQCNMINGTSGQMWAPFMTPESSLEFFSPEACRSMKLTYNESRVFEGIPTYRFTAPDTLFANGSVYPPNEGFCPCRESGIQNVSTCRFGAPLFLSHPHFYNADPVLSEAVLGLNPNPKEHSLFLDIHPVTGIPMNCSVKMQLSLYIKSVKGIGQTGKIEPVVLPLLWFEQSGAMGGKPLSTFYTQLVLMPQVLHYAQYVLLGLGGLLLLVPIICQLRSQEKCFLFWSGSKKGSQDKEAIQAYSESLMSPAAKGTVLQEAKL
row,Compound,"activity change, negative = inhibition [%]"
1,O=S1(=O)N(CCN2CC=C(c3c[nH]c4cc(F)ccc34)CC2)c2cccc3c2N1CCC3,0.978
2,CNC1(c2ccc(F)cc2)CCCCC1,6.55
3,O=C(Nc1ccccc1F)OC1CN2CCC1CC2 (configuration not stated),31
4,O=c1cccc2n1CC1CC2CN(S(=O)(=O)c2cc(Cl)ccc2Cl)C1 (configuration not stated),8.09
5,CC(C)(C)c1ccc(S(=O)(=O)N2CC3CC(C2)c2cccc(=O)n2C3)cc1 (configuration not stated),-4.36
6,CCCCCCn1c(=O)c(C(=O)Nc2cnccn2)c(O)c2ccccc21,64.8
7,COc1ccc(NC(=O)C2C3CCC(O3)C2C(=O)O)c(OC)c1 (configuration not stated),37.1

# Reference: PubChem BioAssay AID493194 (Broad Institute, 2011)
